From PubChem BioAssay (NCATS)
Records with an inconclusive call do not appear. The source made the active and inactive calls. Unless noted, calls come from the whole dose curve; as a rule, active = well fitted curve in the direction sought with a large enough effect; inconclusive = small, poorly fitted or top-dose-only effect, or another doubt; inactive = no such curve, though single readings can be large; an effect the other way counts as inactive or inconclusive.

Key:
[1] = biological target: Cytochrome P450 1A2 (Homo sapiens) (UniProt P05177); test: p450-cyp1a2 (AID 410; calls by dose curve; note: potency is the fitted concentration of half-maximal effect)
Chain of Cytochrome P450 1A2 (Homo sapiens) (P05177 whole entry, looked up): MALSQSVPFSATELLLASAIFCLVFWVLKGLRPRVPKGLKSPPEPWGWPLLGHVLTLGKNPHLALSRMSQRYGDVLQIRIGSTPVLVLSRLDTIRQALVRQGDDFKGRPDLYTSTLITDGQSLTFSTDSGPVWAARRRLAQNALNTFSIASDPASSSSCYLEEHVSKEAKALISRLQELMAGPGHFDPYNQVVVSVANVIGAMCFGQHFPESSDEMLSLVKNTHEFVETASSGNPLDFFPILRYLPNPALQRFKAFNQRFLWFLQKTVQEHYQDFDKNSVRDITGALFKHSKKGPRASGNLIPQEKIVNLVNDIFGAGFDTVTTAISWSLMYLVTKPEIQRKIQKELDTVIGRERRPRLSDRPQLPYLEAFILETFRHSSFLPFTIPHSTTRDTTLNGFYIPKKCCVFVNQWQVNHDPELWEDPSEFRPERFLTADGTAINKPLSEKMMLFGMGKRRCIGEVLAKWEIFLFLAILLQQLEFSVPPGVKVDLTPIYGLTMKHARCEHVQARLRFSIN
Summary of the method: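 Luminescent readout of luciferin formed from Luciferin-ME by human CYP1A2; data normalized against complete inhibition by 57 uM furafylline. Enzyme 20nM, substrate 100uM at Km, 100mM KPO4 buffer, 60 min reaction at room temperature.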

[2] = biological target: Glucocorticoid receptor (Homo sapiens) (UniProt P04150); test: GR-GFP Redistribution (AID 450;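 active = compounds whose dose series gives a full or clear partial fitted curve of increased nuclear translocation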; note: potency is the fitted concentration of half-maximal effect); settings: U2OS GR-GFP nuclear translocation, laser cytometry, 2 h
Chain of Glucocorticoid receptor (Homo sapiens) (P04150 whole entry, looked up, the tested form may be a part): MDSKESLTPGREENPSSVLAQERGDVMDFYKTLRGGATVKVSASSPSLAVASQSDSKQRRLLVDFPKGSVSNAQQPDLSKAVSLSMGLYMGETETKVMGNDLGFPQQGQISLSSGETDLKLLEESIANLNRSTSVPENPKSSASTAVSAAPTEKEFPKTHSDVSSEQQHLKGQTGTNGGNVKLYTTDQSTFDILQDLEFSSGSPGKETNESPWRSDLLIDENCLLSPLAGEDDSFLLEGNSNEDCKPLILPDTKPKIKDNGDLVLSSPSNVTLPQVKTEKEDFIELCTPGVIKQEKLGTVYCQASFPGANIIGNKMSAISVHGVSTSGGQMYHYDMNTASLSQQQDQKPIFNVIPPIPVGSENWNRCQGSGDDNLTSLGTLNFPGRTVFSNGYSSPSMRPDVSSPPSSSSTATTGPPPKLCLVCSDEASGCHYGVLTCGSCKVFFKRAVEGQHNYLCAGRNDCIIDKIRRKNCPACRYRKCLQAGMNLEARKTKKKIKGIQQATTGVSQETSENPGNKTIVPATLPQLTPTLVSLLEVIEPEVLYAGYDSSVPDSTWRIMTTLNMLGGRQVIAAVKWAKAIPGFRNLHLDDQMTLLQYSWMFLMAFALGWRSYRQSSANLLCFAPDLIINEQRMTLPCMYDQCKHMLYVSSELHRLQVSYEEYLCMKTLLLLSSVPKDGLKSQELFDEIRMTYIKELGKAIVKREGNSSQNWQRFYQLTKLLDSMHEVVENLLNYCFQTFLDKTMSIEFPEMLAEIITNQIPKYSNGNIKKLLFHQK

[3] = biological target: Glucocorticoid receptor (Homo sapiens) (UniProt P04150); test: GR-EFC Redistribution (AID 451; calls by dose curve; note: potency is the fitted concentration of half-maximal effect); settings: CHO-K1 GR-EFC translocation, beta-gal luminescence, 2 h
Summary of the method: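 CHO-K1 cells expressing nuclear EA and GR-ED fragments of b-gal; compounds titrated up to 46 uM final, 2 h at 37 C. GR nuclear translocation read as complemented b-gal luminescence after 1 h RT detection.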

[4] = biological target: Mitogen-activated protein kinase 10 (Mus musculus) (UniProt Q61831); test: JNK3 AlphaScreen Assay (AID 530; active = well fitted curve in either direction with a large enough effect, not every such curve was filed as active;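 note: kinase came from lysate of stimulated human HepG2 cells; signal reports phosphorylation of biotinylated GST-cJun 1-79 at Ser73 with 10 µM ATP; series mostly up to about 57 µM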)
Summary of the method: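 Pre-activated (IL-1β/TNFα) JNK3 in HepG2 lysates phosphorylates biotin-GST-cJun(1-79), 10 uM ATP; anti-phospho-cJun(Ser73) AlphaScreen read at room temperature, pH 7.6 Tris buffer. Compounds pre-incubated 15 min as titrations.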

[5] = biological target: 3',5'-cyclic-AMP phosphodiesterase 4B (Homo sapiens) (UniProt Q07343); test: qHTS Assay for Inhibitors of PDE-IV (AID 607; active = well fitted activation curve with a large enough effect in the main read-out, with a control signal flat, not every such curve was filed as active)
Chain of 3',5'-cyclic-AMP phosphodiesterase 4B (Homo sapiens) (Q07343 whole entry, looked up): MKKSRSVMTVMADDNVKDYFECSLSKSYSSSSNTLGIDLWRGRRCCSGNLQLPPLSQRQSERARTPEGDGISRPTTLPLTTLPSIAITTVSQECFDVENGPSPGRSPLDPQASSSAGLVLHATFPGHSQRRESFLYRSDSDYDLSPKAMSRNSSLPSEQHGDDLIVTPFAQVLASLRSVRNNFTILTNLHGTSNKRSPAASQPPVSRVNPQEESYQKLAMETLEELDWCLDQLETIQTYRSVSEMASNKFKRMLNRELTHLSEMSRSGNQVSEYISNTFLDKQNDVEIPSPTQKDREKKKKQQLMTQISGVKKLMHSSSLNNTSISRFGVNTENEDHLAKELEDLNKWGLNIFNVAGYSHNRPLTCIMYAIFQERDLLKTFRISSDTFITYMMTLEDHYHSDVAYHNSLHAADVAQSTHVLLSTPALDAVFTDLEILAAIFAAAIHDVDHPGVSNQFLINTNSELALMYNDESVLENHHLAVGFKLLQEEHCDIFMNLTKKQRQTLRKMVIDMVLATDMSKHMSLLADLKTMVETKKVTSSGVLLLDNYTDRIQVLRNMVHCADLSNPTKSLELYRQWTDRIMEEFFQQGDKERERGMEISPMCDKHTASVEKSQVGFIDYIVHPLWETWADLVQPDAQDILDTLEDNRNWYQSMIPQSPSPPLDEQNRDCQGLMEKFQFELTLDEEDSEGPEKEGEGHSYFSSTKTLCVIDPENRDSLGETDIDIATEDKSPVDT
Summary of the method: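 HEK293 ACTOne cells with CNG channel (1000/well), endogenous PDE4; membrane potential dye, compounds up to 22.9 uM final. Fluorescence Ex 535/Em 590; RO 20-1724 (100 uM final) as reference.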

[6] = biological target: DNA dC->dU-editing enzyme APOBEC-3G (Homo sapiens) (UniProt Q9HC16); test: qHTS for inhibitors of Vif-A3G interactions: Validation (AID 588379); note: potency is the fitted concentration of half-maximal effect
Chain of DNA dC->dU-editing enzyme APOBEC-3G (Homo sapiens) (Q9HC16 whole entry, looked up): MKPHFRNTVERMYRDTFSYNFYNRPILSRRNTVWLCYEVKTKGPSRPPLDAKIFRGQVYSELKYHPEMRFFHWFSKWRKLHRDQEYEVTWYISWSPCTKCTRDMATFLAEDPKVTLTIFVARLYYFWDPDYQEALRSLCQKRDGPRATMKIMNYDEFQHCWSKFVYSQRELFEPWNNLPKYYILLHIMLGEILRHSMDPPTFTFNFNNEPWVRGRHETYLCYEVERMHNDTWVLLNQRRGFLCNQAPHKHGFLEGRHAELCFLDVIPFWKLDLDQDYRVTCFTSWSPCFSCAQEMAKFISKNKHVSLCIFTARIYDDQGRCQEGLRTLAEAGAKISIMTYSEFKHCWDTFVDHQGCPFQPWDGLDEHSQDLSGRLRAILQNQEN
Summary of the method: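 HeLa cells stably expressing Vif and A3G-eYFP, 700 cells/well, incubated overnight at 37 deg C, then exposed to compound overnight at 37 deg C. Inhibition of Vif-mediated degradation read as increased yellow fluorescence (Ex 488/Em 500-530) by laser-scanning cytometry.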

[7] = tested on: Zika virus NS2B-NS3 protease; test: Primary screen GU AMC qHTS for Zika virus inhibitors (AID 1347154); note: nearly all actives have a fitted effect of over 70% in size; note: potency is the fitted concentration of half-maximal effect
Summary of the method: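 Unlinked Zika NS2B hydrophilic domain–NS3 protease complex at 25 nM in 10 mM Tris-HCl pH 8.0, 0.01% Tween 20, with an AMC peptide substrate. Fluorescence change (340/450 nm) over 15 min at room temperature, normalized to controls, fitted to 4-parameter Hill.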

[8] = Primary qHTS for small molecule stabilizers of the endoplasmic reticulum resident proteome: Secreted ER Calcium Modulated Protein (SERCaMP) assay (AID 1508630)
Summary of the method: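 GLuc-SERCaMP-expressing SH-SY5Y cells, pretreated 16 h with compound, are challenged with thapsigargin to empty ER calcium stores; after 4 h, coelenterazine is added directly to the medium and luminescence is imaged.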

[9] = biological target: Cytochrome P450 2C9 (Homo sapiens) (UniProt P11712); test: qHTS Assay for Inhibitors and Substrates of Cytochrome P450 2C9 (AID 883); note: potency is the fitted concentration of half-maximal effect; nearly all actives have a fitted effect of over 60% in size
Chain of Cytochrome P450 2C9 (Homo sapiens) (P11712 whole entry, looked up): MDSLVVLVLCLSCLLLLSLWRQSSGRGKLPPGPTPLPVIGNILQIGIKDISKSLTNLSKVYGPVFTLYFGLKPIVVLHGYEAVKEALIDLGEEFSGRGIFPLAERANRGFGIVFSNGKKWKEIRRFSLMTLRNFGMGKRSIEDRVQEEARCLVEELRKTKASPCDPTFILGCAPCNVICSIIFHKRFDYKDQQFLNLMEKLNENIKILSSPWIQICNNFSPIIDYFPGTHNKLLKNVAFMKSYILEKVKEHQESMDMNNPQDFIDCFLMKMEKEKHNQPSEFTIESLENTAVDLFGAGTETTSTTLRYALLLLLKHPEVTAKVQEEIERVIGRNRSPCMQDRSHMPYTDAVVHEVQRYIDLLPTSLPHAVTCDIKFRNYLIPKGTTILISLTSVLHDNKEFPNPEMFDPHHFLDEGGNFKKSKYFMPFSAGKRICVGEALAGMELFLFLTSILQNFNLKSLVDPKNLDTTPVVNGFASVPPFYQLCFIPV
Summary of the method: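 10nM CYP2C9 + 100uM Luciferin-H (=KM), 25mM KPO4; cpd 10 min 37C; NADPH regen, 60 min 37C; stop/detect with P450 Glo-Buffer 20 min; luminescence. Norm. to 57uM sulphaphenazole as full inhibition.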

[10] = biological target: Cytochrome P450 3A4 (Homo sapiens) (UniProt P08684); test: qHTS Assay for Activators of Cytochrome P450 3A4 (AID 885); note: nearly all actives have a fitted effect of over 65% in size
Chain of Cytochrome P450 3A4 (Homo sapiens) (P08684 whole entry, looked up): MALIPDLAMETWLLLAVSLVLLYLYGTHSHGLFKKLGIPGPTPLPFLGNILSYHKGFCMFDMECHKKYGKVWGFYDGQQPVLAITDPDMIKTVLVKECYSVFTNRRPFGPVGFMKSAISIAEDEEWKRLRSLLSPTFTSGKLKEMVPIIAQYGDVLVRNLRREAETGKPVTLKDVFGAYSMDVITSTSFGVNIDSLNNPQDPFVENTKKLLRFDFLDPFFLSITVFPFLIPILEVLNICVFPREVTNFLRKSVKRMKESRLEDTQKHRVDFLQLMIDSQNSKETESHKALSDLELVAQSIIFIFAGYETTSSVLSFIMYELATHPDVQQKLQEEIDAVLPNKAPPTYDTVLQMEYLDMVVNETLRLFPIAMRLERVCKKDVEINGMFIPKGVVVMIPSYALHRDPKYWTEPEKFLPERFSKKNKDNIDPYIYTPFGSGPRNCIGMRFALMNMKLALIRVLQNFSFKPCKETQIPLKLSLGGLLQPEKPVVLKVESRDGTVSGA
Summary of the method: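 Human CYP3A4 (20 nM) with Luciferin-PPXE at 25 uM (its KM) in 200 mM KPO4; 10 min compound preincubation, then NADPH regeneration and 60 min reaction at RT. Luciferin read by luminescence; normalized to 57 uM ketoconazole full inhibition.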

[11] = biological target: Cytochrome P450 2C19 (Homo sapiens) (UniProt P33261); test: qHTS Assay for Inhibitors and Substrates of Cytochrome P450 2C19 (AID 899); note: potency is the fitted concentration of half-maximal effect; nearly all actives have a fitted effect of over 60% in size
Chain of Cytochrome P450 2C19 (Homo sapiens) (P33261 whole entry, looked up): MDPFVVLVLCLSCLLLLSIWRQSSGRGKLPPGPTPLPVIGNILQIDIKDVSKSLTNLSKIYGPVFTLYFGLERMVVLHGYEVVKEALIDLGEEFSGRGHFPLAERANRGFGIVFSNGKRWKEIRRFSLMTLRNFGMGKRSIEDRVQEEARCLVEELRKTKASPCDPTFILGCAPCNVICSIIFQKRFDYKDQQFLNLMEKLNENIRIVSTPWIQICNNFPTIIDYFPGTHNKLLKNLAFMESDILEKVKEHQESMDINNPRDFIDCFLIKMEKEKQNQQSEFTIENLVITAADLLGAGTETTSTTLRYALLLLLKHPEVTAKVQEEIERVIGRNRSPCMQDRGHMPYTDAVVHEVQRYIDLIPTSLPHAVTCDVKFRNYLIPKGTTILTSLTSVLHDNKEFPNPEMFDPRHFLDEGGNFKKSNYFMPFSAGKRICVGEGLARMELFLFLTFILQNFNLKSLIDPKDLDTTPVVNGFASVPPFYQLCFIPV
Summary of the method: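 Luminescent read-out of luciferin formed from Luciferin-H EGE (10uM, equal to KM). Enzyme 5nM in 50mM KPO4; compound added, 10 min at 37C, then NADPH regenerating system for 60 min at 37C. Full inhibition defined by 57uM ketoconazole.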

[12] = biological target: Ubiquitin carboxyl-terminal hydrolase 1 (Homo sapiens) (UniProt O94782); test: Inhibitors of USP1/UAF1: Pilot qHTS (AID 504865);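 note: rhodamine fluorescence freed from ubiquitin-rhodamine substrate followed over time; top concentration of the series differs between compounds; nearly all actives have a fitted effect of over 35% in size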
Chain of Ubiquitin carboxyl-terminal hydrolase 1 (Homo sapiens) (O94782 whole entry, looked up): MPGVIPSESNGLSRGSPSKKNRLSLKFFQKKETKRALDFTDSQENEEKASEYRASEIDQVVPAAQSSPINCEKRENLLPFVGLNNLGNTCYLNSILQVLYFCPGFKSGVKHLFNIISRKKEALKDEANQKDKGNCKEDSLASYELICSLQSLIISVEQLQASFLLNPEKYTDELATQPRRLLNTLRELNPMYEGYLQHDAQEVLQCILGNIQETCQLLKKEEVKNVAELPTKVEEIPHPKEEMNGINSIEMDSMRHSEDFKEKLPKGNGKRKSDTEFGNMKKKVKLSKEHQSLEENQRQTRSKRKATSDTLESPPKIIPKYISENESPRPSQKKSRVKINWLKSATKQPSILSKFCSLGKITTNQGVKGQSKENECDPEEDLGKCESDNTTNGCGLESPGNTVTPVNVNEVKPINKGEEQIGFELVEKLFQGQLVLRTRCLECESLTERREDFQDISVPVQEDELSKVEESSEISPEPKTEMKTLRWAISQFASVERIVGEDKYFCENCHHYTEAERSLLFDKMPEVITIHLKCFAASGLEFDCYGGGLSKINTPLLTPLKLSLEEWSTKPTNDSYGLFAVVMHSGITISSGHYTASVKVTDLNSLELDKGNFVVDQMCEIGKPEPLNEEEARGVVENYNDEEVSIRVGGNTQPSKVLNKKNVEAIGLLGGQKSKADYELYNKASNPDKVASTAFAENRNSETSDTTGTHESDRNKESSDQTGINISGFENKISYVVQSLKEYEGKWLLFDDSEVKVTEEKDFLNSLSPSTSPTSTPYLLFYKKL
Summary of the method: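 USP1/UAF1 complex (1nM) preincubated with compound 15 min at room temperature, then Ub-Rho substrate (150nM final) added. Fluorescence read kinetically at 480/540 nm, 6 reads every 60 seconds. Buffer: 50mM HEPES pH 7.8, 0.5mM EDTA, 0.1 mg/ml BSA, 1mM TCEP, 0.01% Tween-20.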

[13] = biological target: Cytochrome P450 2D6 (Homo sapiens) (UniProt P10635); test: qHTS Assay for Inhibitors and Substrates of Cytochrome P450 2D6 (AID 891); note: potency is the fitted concentration of half-maximal effect; nearly all actives have a fitted effect of over 60% in size
Summary of the method: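 Human CYP2D6 (5 nM) with 30 uM Luciferin-ME EGE (at Km) in 100 mM KPO4, compound preincubated 10 min, then NADPH regeneration system for 60 min at room temperature. Luciferin read by luminescence; normalized to 1.43 uM quinidine.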

[14] = biological target: Cytochrome P450 3A4 (Homo sapiens) (UniProt P08684); test: qHTS Assay for Inhibitors and Substrates of Cytochrome P450 3A4 (AID 884); note: potency is the fitted concentration of half-maximal effect; nearly all actives have a fitted effect of over 50% in size
Summary of the method: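 20 nM human CYP3A4 with 25 uM Luciferin-PPXE (at KM) in 200 mM KPO4, preincubated 10 min with compound; NADPH regeneration started a 60 min RT reaction. Luciferin detected by luminescence, normalized to 57 uM ketoconazole as full inhibition.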

Measured: Potency

N[C@@H](Cc1cc(-c2ccc(Cl)cc2Cl)cc(CP(=O)(O)O)c1O)C(=O)O
active: [1] 20 µM | [7] 23.8 µM
inactive: [2] > 46 µM | [3] > 46 µM | [4] | [5] | [6] | [8]

CCCCOC(=O)c1cc2c(cn1)[nH]c1ccccc12
inactive: [2] > 46 µM | [3] > 46 µM | [4] | [10] | [6] | [7] | [8]
active: [1] 0.158 µM | [9] 7.94 µM | [11] 5.01 µM

Clc1cccc(Nc2nnc(-c3ccccc3)c3ccccc23)c1
active: [1] 1.26 µM | [9] 3.98 µM | [11] 0.794 µM
inactive: [2] > 46 µM | [3] > 46 µM | [4] | [10] | [6] | [7] | [8]

CCCCCCc1c(C[C@H](N)C(=O)O)o[nH]c1=O
inactive: [2] > 46 µM | [3] > 46 µM | [4] | [5] | [12] | [6] | [7] | [8]
active: [1] 31.6 µM

CC[N+](CC)(CC)CCOc1ccc(/C=C\c2ccccc2)cc1
inactive: [2] > 46 µM | [3] > 46 µM | [4] | [5] | [12] | [6] | [7] | [8]
active: [1] 31.6 µM | [13] 7.94 µM

N[C@H](Cn1ccc(=O)n(Cc2ccccc2C(=O)O)c1=O)C(=O)O
inactive: [1] | [2] > 46 µM | [3] > 46 µM | [4] | [5] | [12] | [6] | [7] | [8]

COc1ccc2c(c1)CCC1[C@@H]2CCC2(C)[C@@H](NCCCCCCN3C(=O)C=CC3=O)CC[C@@H]12 (some centres not stated)
inactive: [1] | [2] > 46 µM | [3] > 46 µM | [4] | [5] | [6] | [7] | [8]

OC[C@@H](O)COc1cccc2ccccc12
active: [1] 0.631 µM
inactive: [2] > 46 µM | [3] > 46 µM | [5] | [12] | [6] | [7] | [8]

CC1(C)CC(=O)C([C@H]2C3=C(CC(C)(C)CC3=O)Oc3ccccc32)C(=O)C1
inactive: [1] | [2] > 46 µM | [3] > 46 µM | [4] | [5] | [10] | [12] | [6] | [7] | [8]

CCCCC#Cc1nc(NC)c2ncn([C@@H]3O[C@@H](CO)[C@H](O)[C@H]3O)c2n1
active: [1] 31.6 µM | [9] 0.631 µM
inactive: [2] > 46 µM | [3] > 46 µM | [4] | [5] | [12] | [6] | [7] | [8]

O=C(Cc1ccccc1)Nc1nc2ccc(Cl)cc2c2nc(-c3ccco3)nn12
inactive: [2] > 46 µM | [3] > 46 µM | [4] | [5] | [10] | [12] | [7] | [8]
active: [1] 0.2 µM | [9] 3.16 µM | [11] 1.58 µM | [6] 21.1 µM

CSc1cc2c(cc1C(F)(F)F)N(C(=O)Nc1cccnc1)CC2
active: [1] 0.000794 µM | [9] 0.0063 µM
inactive: [2] > 46 µM | [3] > 46 µM | [4] | [10] | [6] | [7] | [8]

NS(=O)(=O)c1cccc2c1c([N+](=O)[O-])cc1[nH]c(=O)c(=O)[nH]c12
inactive: [1] | [2] > 46 µM | [3] > 46 µM | [4] | [6] | [7] | [8]

O=C1C(=O)N(Cc2ccc(Cl)c(Cl)c2)c2ccccc21
inactive: [2] > 46 µM | [3] > 46 µM | [10] | [6] | [7] | [8]
active: [1] 12.6 µM | [13] 3.98 µM

COc1ccccc1N1CCN(CCCCN2C(=O)CCC2=O)CC1
inactive: [2] > 46 µM | [3] > 46 µM | [4] | [5] | [12] | [6] | [7] | [8]
active: [9] 3.98 µM

Cc1nc2ccc(NC(=O)Nc3ccnc4cccnc34)cc2o1
active: [1] 1 µM
inactive: [2] > 46 µM | [3] > 46 µM | [5] | [10] | [6] | [7] | [8]

COc1cccc(CNc2ccc3nc(-c4ccc(N)cc4)c(OC)n3n2)c1
inactive: [4] | [10] | [12] | [6] | [7] | [8]
active: [1] 39.8 µM | [14] 5.01 µM

Cc1noc(NS(=O)(=O)c2cccc3c(N(C)C)cccc23)c1C
active: [9] 0.631 µM
inactive: [1] | [3] > 46 µM | [4] | [5] | [10] | [6] | [7] | [8]
